Source: PubChem BioAssay
The entries come from a sample that favours hits as a whole.
Tg IFNy HTS: T. gondii growth inhibition under IFN-gamma. Toxoplasma gondii growth in IFN-gamma-treated host cells; stronger effect = lower value. activity change, negative = inhibition, % (test concentration not listed). hit rate 3.8% among 69,000. AID 1259416; in the data active = activity change below about -70%, passing the limit was not always enough;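 also: host cells are HeLa cells infected with Toxoplasma gondii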
* = called active by the depositor; i = inactive; ! = repeats disagree.

SMILES | Tg IFNy HTS
O=C(/C=C/c1ccccc1)c1ccc(O)cc1O | 41
CC(C)c1ccc(NC(=O)c2csc(Cc3c(Cl)cccc3Cl)n2)cc1 | -84*
CCc1nc(C)c(C(=O)N(C)Cc2csc(C(C)C)n2)o1 | -92*
CCc1c(C)[nH]n2c(=O)cc(COc3ccccc3)nc12 | -12
Cc1cccc(-c2nc(C)c(CCNC(=O)c3ccccc3)s2)c1 | i
CC(C)COCC1CN(C(=O)/C=C/c2cccs2)Cc2cncn2C1 (centres undefined) | -58
Cc1nc(N2CCCC2)nc2c1CCN(S(=O)(=O)c1ccccc1)CC2 | -49
CC(C)(C)c1cc2nc(C(F)(F)F)cc(N3CCN(C(=O)c4ccccc4)CC3)n2n1 | -86*
Cc1oc(-c2ccc(NC(=O)c3ccccc3Br)cc2)nc1Cn1cccn1 | -94*
CNCCCC12CCC(c3ccccc31)c1ccccc12 | -79*!
CC(=O)N[C@H]1CCN(C(=O)c2cccc(CC3CCNCC3)c2)C1 | -45
CC(C)NC(=O)N1Cc2cc(C(=O)NC3Cc4ccccc4C3)nc(-c3cccc(-c4cccnc4)c3)c2[C@H]1CCO | -57
CCCC(C(=O)NCCc1nc2ccccc2n1C)n1nc(C)cc1C (centres undefined) | 5
NCc1cn(CC2CCCN(C(=O)NC34CC5CC(CC(C5)C3)C4)C2)nn1 (centres undefined) | -1
O=C1C(=O)N2C(=C1C(=O)N1CCOCC1)c1ccccc1CC21CCCCC1 | -96*
COCC1c2c(cnn2CC2CC2)CCN1Cc1nc(C)cs1 (centres undefined) | 7
CN(C)C(=O)N1CCC2(CC1)CC(CC(=O)Nc1cccnc1)c1ccccc1O2 (centres undefined) | -113*
Cc1oc(C2CCN(C(=O)Nc3ccc4c(c3)CCC4)CC2)nc1C(=O)N(C)C | 114
C/C=C/c1ccc(C2[C@H]3CNC[C@@H]2N3C(=O)NCCC)cc1 (some centres undefined) | 8
C[C@@H]1CN([C@H](C)CO)S(=O)(=O)c2ccc(C#Cc3ccccc3F)cc2O[C@@H]1CN(C)C(=O)Cc1cccnc1 | -99*
COc1ccc([C@@H]2CC(=O)c3c(O)cc(O[C@@H]4O[C@H](CO[C@@H]5O[C@@H](C)[C@H](O)[C@@H](O)[C@H]5O)[C@@H](O)[C@H](O)[C@H]4O)cc3O2)cc1O | 10
CC(C)Oc1ccc(CNC(=O)c2nc(Nc3ccccc3)c3ccccc3n2)cc1 | -11
O=c1cc(O)c2c(=O)n3c4c(cccc4c2o1)CCC3 | -15
C[C@H](CO)N1C[C@H](C)[C@H](CN(C)C(=O)Cc2cccnc2)Oc2cc(C#Cc3ccccc3F)ccc2S1(=O)=O | -89*
Cc1ccc(C(=O)N2CCC(Cc3cccc(C(=O)O)c3)CC2)c(=O)n1C | 2
SMILES | Tg IFNy HTS
Cc1cccc(CN2CC[C@@H]3[C@H]2CCN3S(=O)(=O)C2CC2)c1 | 17
CC(=O)N1CCCC2(CN(Cc3ccc(C)o3)CCO2)C1 (centres undefined) | 5
COC(=O)[C@@H]1C[C@@H](N(C)C)CN1C(=O)c1cccnc1N1CCOCC1 | 11
O=S(=O)(N1CCCC1)N1CCN(Cc2cnn(-c3ccc(Cl)cc3)c2)CC1 | -21
CCOC(=O)CSc1nc(-c2cccnc2)nn1C(=O)c1ccccc1 | -26
Cc1ccccc1S(=O)(=O)N1C[C@@H]2N[C@H](C1)C2c1ccc(-c2cccc(C#N)c2)cc1 (some centres undefined) | -71*!
CC(C)CNc1nc2c(cc1C(=O)NC(C)C)CCN(c1ccncn1)CC2 | -39
COc1ccc(NC(=S)NCCSc2ccc(Cl)cc2)cc1 | -42
COc1cc2nnc3c(c(-c4ccccc4)nn3-c3ccccc3)c2cc1OC | 6
CCc1nc(OCC(=O)NCc2ccc(C)cc2)c2ccccc2n1 | -5
CNC(=O)CSc1nnc(CNc2cccc(C(F)(F)F)c2)n1C | -61
CNC(=O)CN1C(=O)CCC12CCCN(c1cnccn1)C2 (centres undefined) | -1
Cc1ccc(-c2nnc(C3CCCN(C(=O)CCn4cnc5ccccc54)C3)o2)cn1 (centres undefined) | 14
Clc1ccc(-c2nc(NC3CCCC3)c3ccccc3n2)cc1 | 55
Clc1ccccc1C1CCN(Cc2ncc[nH]2)C1 (centres undefined) | -3
CCOc1cccc(C2c3[nH]c4ccccc4c3CCN2C(=O)COc2ccccc2)c1 (centres undefined) | i
CNC(=S)N1N=C(c2c(-c3ccccc3)c3cc(Cl)ccc3[nH]c2=O)CC1c1ccccc1OC (centres undefined) | -40
Cn1c(=O)cc(C(=O)NC(Cc2ccsc2)c2nccs2)[nH]c1=O (centres undefined) | -5
c1ccc(-c2nnc(-c3csc(-c4cccnc4)n3)o2)cc1 | 303
C[C@H](Cn1nnc2ccccc21)NC(=O)c1cc(C(C)(C)C)nn1C | 2
CC(=O)Nc1ccc2nc(-c3nccn3CCn3cccn3)ccc2c1 | 6
CCOc1ccccc1NC(=O)N1CCC2(CC1)NC(=O)c1cc(F)ccc1N2C | 5
CC(C)Cc1ccc(S(=O)(=O)N2CCN(C(=O)Cn3ccnc3)CC2)cc1 | 7
Cc1cnn(-c2cnn3cccnc23)c1 | -11
CN1C(=O)CCc2cc(NS(=O)(=O)Cc3ccc(Cl)cc3)ccc21 | -30
